PubChem BioAssay AID492998 (Southern Research Specialized Biocontainment Screening …, 2010)
The whole screen tested about 2,300 compounds, of which about 550 (24%) were called active. How the calls were made is not given here. Only a sample is shown. Measured potencies and affinities stand elsewhere.

Assay: Vero E6 cell cytotoxicity, dose response, cytotoxicity control for non-replicating M. tuberculosis project, secondary assay (AID 492998)
Conditions: series mostly up to 20 µM

| Structure (SMILES) | outcome |
| --- | --- |
| O=C(COC(=O)c1ccccc1Cl)NCCC1=CCCCC1 | inactive |
| CC(C)=CC1C(C(=O)Nc2ccc(Br)cn2)C1(C)C (stereo not drawn) | inactive |
| O=C(NCCCN1CCOCC1)c1c(O)c2cc(Br)cc(Br)c2[nH]c1=O | inactive |
| COc1ccc(C(C)NC(=O)CCc2ccccc2)cc1 (stereo not drawn) | inactive |
| COc1ccc(C(CCNCc2ccc(OC(C)C)cc2)C(C)C)cc1 (stereo not drawn) | inactive |
| CCOC(=O)CN1NC2(CCC(C)CC2)NC1=S (stereo not drawn) | inactive |
| COc1ccc(COC(=O)CCNC(=O)c2ccc(Cl)cc2)cc1 | inactive |
| COc1ccc(-c2[nH]ncc2CN2CCCCCCC2)c(OC)c1 | inactive |
| Sc1oc(-c2ccccc2)cc1C=Nc1ccccc1 | inactive |
| CCOC(=O)c1c(-c2ccccc2)csc1NC(=O)CCN1CCOCC1 | inactive |
| CN1c2ccsc2/C(=N/Nc2ccccc2)CS1(=O)=O | inactive |
| CCOC(=O)CNC(=O)CNC(=O)c1nn(-c2ccc(OC)c(Cl)c2)c(=O)c2ccccc12 | inactive |
| O=C(O)c1ccccc1C(=O)NNc1ccc(F)cc1 | inactive |
| CCOC(=O)c1ccc(NC2=CC(=O)C(=O)c3ccccc32)cc1 | inactive |
| CCOC(=O)COc1cc(O)c2c(=O)cc(-c3ccccc3)oc2c1 | inactive |
| CCOC(=O)CCNC(=O)c1ccc2nc(C3CCCCC3)oc2c1 | inactive |
| O=C(Nc1ccc(Cl)cn1)C1COc2ccccc2O1 (stereo not drawn) | inactive |

| Structure (SMILES) | outcome |
| --- | --- |
| COC(=O)COc1ccc2cc(-c3ccc(OC)cc3)c(=O)oc2c1 | inactive |
| COC(=O)CN(C#N)c1nc(N(C)C)nc(N(C)C)n1 | inactive |
| CC(/C=C/c1ccccc1F)=N\NC(=O)c1ccccc1 | inactive |
| Cc1ccc(NC(=S)C2=C(O)c3sccc3N(C)S2(=O)=O)cc1 | inactive |
| Cc1ccc(OCC(=O)N2CCCc3ccccc32)cc1 | inactive |
| Cc1ccc(NC(=O)CO/N=C/c2ccc(N(C)C)cc2)cc1 | inactive |
| Cc1ccc(C(=O)C=CNNC(=O)c2ccccc2)cc1 | inactive |
| COc1ccc(C(=O)C=CNNC(=O)c2ccc(Cl)cc2)cc1 | inactive |
| O=C(COc1ccc(F)cc1)Nc1ccc2c(c1)OCCO2 | inactive |
| Cc1ccc(-n2cc(CNCCn3nc(C)cc3C)c(-c3ccc(F)cc3)n2)cc1 | inactive |
| Cc1ccc(-n2cc(CNCCc3cscn3)c(-c3ccc(F)cc3)n2)cc1 | inactive |
| COc1ccc(OCc2n[nH]c(=S)o2)cc1 | inactive |
| Cc1cccc(NC(=O)CO/N=C/c2ccc3c(c2)OCO3)c1 | inactive |
| CCc1nnc(NC(=O)CN2CCN(Cc3ccc(F)cc3)CC2)s1 | inactive |
| COC(=O)COc1ccc2c(=O)c(-c3ccccc3)coc2c1 | inactive |
| c1ccc2cc(OCCCn3ccnc3)ccc2c1 | inactive |
